Assay outcomes as filed in PubChem.
Only a selection was taken, and hits are over-represented in it overall.
Pf Dd2 growth – qHTS Primary assay for Inhibitors of Plasmodium falciparum Dd2 growth in vitro | hit rate 4.3% among 120,000 | AID 1347417, 2020 | P. falciparum Dd2 growth, SYBR Green, 72 h | Potency, µM (doses to about 28.9 µM), most hits filed as inhibitors; active means well fitted inhibition curve with a large enough effect; further: nearly all actives have a fitted effect of over 65% in size
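Infected erythrocytes (Dd2, 0.3% parasitemia, 2.5% hematocrit final) are added to compound in RPMI-1640/Albumax II medium, grown 72 h at 37C in low oxygen, then lysed with saponin/Triton-X containing SYBR Green and read by fluorescence.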
Hits are given with their value; n = inactive; [ ] = remark or other dose.

SMILES	Pf Dd2 growth
Cc1[nH]ncc1CNC(=O)CCc1ccc2c(c1)CN(C(=O)NC(C)C)CCO2	n
Cc1cc(S(=O)(=O)NCC(c2ccc(N(C)C)cc2)N2CCOCC2)ccc1F (centres undefined)	n
Cc1nccn1Cc1nnc(C2CCN(C(=O)c3cnccn3)CC2)n1C	n
COc1ccc(C2Cn3cnc(C(=O)N4CCC(C(=O)Nc5ccc(C)cc5)CC4)c3CO2)cc1 (centres undefined)	n
CCc1ccc(-n2nc(C)c3c(C(=O)N4CCN(c5ccccc5)CC4)cc(C)nc32)cc1	n
CC(=O)c1ccc(NC(=O)O[C@@H]2CO[C@H]3[C@@H]2OC[C@@H]3NC(=O)c2ccco2)cc1	n
COc1ccc(CNC(=O)CCc2conc2-c2ccc(C)cc2)cc1	n
Cc1nn(-c2ccccc2[N+](=O)[O-])c(C)c1[C@@H]1C=C[C@@H](NCc2ccco2)C1	11µM
CCC(=O)Nc1ccc(C2(C(=O)NCC3CC3)CCCCC2)cc1	n
Cc1cccnc1NC(=O)C1c2ccccc2C(=O)N(Cc2ccccc2)C12CCCC2 (centres undefined)	n
CN1CCC(C)(CNc2ncc(C(C)(C)C(=O)O)c(N3CCOCC3)n2)C1 (centres undefined)	n
CCOC(=O)c1ccc(N2C(=O)c3n[nH]c(-c4cccs4)c3C2c2ccc(CC)cc2)cc1 (centres undefined)	10µM
CN(C)CCNC(=O)c1cc(-c2ccc(F)cc2)cc2ncn(C)c12	n
CC(=O)N(C1CC1)C1CCOC2(CCN(C(=O)Cc3c(C)noc3C)CC2)C1 (centres undefined)	n
CC(C)(C)NC(=O)N1CCCN(C(=O)C2CC2)C(c2ccccc2)CC(=O)NCC1 (centres undefined)	n
CCCNC(=O)O[C@@H]1CC[C@]2(C)C(CC[C@@H](O)[C@H]2CC(=O)NCc2ccc3c(c2)OCO3)[C@]1(C)CO (some centres undefined)	n
CN(C(=O)Nc1ccc(Cl)cc1)C1CCCc2ccccc21 (centres undefined)	n
CCCCN1C(=O)c2ccccc2C(C(=O)Nc2nc(C)cs2)C12CCCC2 (centres undefined)	5µM
CC(=O)N1CC2(CCCN2Cc2cccnc2)Cc2ccccc21 (centres undefined)	n
COCCN1C(=O)CS(=O)C12CCN(S(=O)(=O)c1cn(C)cn1)CC2 (centres undefined)	n
Cc1cccc(CNc2ccc3nnc(C)n3n2)c1	n
O=C(NCc1cc2n(n1)CCNC2)c1cc2c(s1)CCCCC2	n
O=C1NC2(Cc3ccccc31)CN(Cc1c[nH]c3ccccc13)C2	n
c1ccc(Nc2c(-c3ccccc3)nc3ncccn23)cc1	n
CC(C)Cc1cnc(C2CCCN(C(=O)OC(C)(C)C)C2)[nH]1 (centres undefined)	7.08µM
SMILES	Pf Dd2 growth
COc1ccccc1NC(=O)c1c(NC(=O)Cc2ccccc2)sc2c1CCC(C(C)(C)C)C2 (centres undefined)	n
CC1CCCCN1CCCNC(=O)Cn1ncc2c3ccccc3n(Cc3ccccc3F)c2c1=O (centres undefined)	5µM
COc1cccc([S+](=O)([O-])N2CCCC3(CC(c4ccccn4)=NO3)C2)c1 (centres undefined)	n
CCCCNc1cc(N2CCN(C3CCCCC3)CC2)c2noc3c2c1C(=O)c1ccccc1-3	2.5µM
COC(=O)[C@@H]1Cc2c([nH]c3ccccc23)[C@H]2C[C@@H](NCCNC(C)=O)C[C@@H](c3ccccc3F)N21	n
COCCC(=O)NC[C@@H]1C=C(C)[C@H](CC(=O)N(C)Cc2cccnc2)C[C@H]1C(C)C	n
COc1cccc(CN(C)C(C)c2cccs2)c1 (centres undefined)	n
CNC(=O)[C@@H]1CN(C(=O)c2ccc(C)c(F)c2)C[C@H]1COC	n
Cc1ccc(C(=O)N2CCCCCCNC(=O)[C@@H]3C[C@@H](c4nc(Cc5ccccc5)no4)C[C@@H]32)cn1	n
CCCn1c2ccccc2c2cnn(CC(=O)NCCCN3CCCCC3)c(=O)c21	n
O=C1NCCCCCCN(Cc2ccncc2)[C@@H]2CN(Cc3cccnc3)CC[C@H]12	n
O=C1NCc2ccccc2CC12CCCN(Cc1c(Cl)cncc1Cl)C2 (centres undefined)	n
CC1CCN(Cc2ccccc2OCC(O)CN2CCSCC2)CC1 (centres undefined)	4.5µM
COc1cccc(S(=O)(=O)N2CCC3(CC2)CC(OCC2CC2)CCO3)c1 (centres undefined)	n
CCC(C)Nc1sc(S(=O)(=O)CC)nc1S(=O)(=O)c1ccc(C)cc1 (centres undefined)	13µM
COc1cc(F)c(-c2nccn2CC(O)c2ccccc2)cc1OC (centres undefined)	n
O=c1c2c(CO)c(-c3ccccc3)nn2ccn1CCc1ccccc1	n
CC(=O)N1CCN(c2nc3c(s2)CC(C(=O)Nc2cccc(C(C)(C)C)c2)CC3)CC1 (centres undefined)	n
CCOc1ccc(C2c3cc(OCC)c(OCC)cc3CC(=O)N2c2ccc(C(=O)O)cc2)cc1OCC (centres undefined)	n
COc1ccc(NC(=O)c2ccc3c(c2)OCCN(c2ccccc2)C3)c(F)c1	10µM
Cc1cccc(Cn2c(CN3CCC(C(=O)NC(C)C)CC3)cc3ccccc32)c1	n
COc1ccc(NC(=O)N2CCc3c(C(=O)NC(C)C)cccc32)cc1	n
COc1ccc(Cn2c(SCc3ccc(C(=O)NCc4cccs4)cc3)nc3ccncc32)cc1	7.9µM
Cn1ccnc1C(=O)N1CCCCCNC(=O)[C@H]2C[C@H](C(=O)N3CCc4ccccc4C3)C[C@H]21	n
COc1ccc(N2CCN(C(=O)CSc3nc(-c4ccc(C(C)C)cc4)no3)CC2)cc1	0.28µM
COc1ccc(CCNC(=O)c2ccc3c(c2)ncn3-c2ccc(C(C)C)cc2)cc1OC	11µM
